beta cell repl = induces beta-cell replication in MIN6 cells; MIN6 cells proliferation, ATPlite luminescence, 48 h; cells starved in 0.2% serum; 100% = growth in 10% serum; proliferation, % at 10 µM; 0.29% of 330,000 active; AID 2380;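 active means compounds whose signal lies at least 3.5 SD above the mean of all wells on their plate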
MOR-DOR ag = OPRM1-OPRD1 heterodimerization agonism; AID 504326; cells, luminescence; P35372+P41143; 0.3% of 340,000 active; activation, % at 9.3 µM
p-CIP stab down = lowers stability of the mouse p/CIP coactivator protein. F442A p/CIP-EGFP cells, EGFP fluorescence, 16 h. decrease of EGFP signal, % at 10 µM. 0.01% of 290,000 active;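 active means EGFP signal decrease of at least 30% at 10 µM or well 3 SD below plate mean, unless failing retest; inactive means the rest, including hits failing retest or dose response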
HTR5A ag = counter-screen for OPRM1-OPRD1 agonists: human HTR5A agonism. AID 504692. P47898. activation, % at 9.3 µM. 0.61% of 340,000 active. HTR5A agonist assay, luminescence, cell-based; in the data active means activation mostly above about 9.5%, no sharp cut-off; inactive means mostly below about 7.6%
Target sequence (P47898 whole entry, looked up): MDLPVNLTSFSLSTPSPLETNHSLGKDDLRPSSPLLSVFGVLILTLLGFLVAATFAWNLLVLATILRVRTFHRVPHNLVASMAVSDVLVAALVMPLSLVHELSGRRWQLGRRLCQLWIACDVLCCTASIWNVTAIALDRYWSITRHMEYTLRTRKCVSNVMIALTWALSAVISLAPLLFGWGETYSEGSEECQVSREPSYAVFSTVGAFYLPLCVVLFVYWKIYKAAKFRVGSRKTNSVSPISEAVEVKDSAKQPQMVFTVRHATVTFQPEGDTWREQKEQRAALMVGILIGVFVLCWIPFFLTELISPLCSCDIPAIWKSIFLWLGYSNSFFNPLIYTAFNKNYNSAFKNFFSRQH
MOR-DOR inv ag = mu-delta opioid heterodimer inverse agonism. P35372+P41143. cell-based MOR-DOR heterodimer luminescence. inhibition, % at 9.3 µM. 0.21% of 340,000 active. AID 504357; in the data active means inhibition above about 22%, passing the limit was not always enough
HTR5A inv ag = inverse agonist of human HTR5A in OPRM1-OPRD1 counter-screen; inhibition, % at 9.3 µM; HTR5A cell line, luminescence, inverse agonism; 0.083% of 340,000 active; AID 504634; P47898; in the data active means inhibition mostly above about 23%, no sharp cut-off; inactive means mostly below about 18%
MOR-DOR ag conf = OPRM1-OPRD1 heterodimer agonism, confirmation; shares compounds with MOR-DOR ag; cells, MOR-DOR heterodimerization, luminescence complementation; activation, % at 9.3 µM; 45% of 830 active; AID 504904
HTR5A ag counter = HTR5A agonism, opioid heterodimer counter-screen | shares compounds with MOR-DOR ag | HTR5A agonist counterscreen, cell luminescence | activation, % at 9.3 µM | 8% of 830 active | AID 504905; in the data active means activation above about 17%
A number is an active result; 0 = inactive; - = no result shown; + = active, no number. This is a sample that favours compounds with a hit; in the whole collection about 1.4% have one here. Unless noted, no stated cut-off is given here; in the data, active means activation above about 18%; inactive means the rest.

SMILES	beta cell repl	MOR-DOR ag	p-CIP stab down	HTR5A ag	MOR-DOR inv ag	HTR5A inv ag	MOR-DOR ag conf	HTR5A ag counter
C[C@]12CCC3C(CC[C@H]4C[C@@H](O)CC[C@]34C)[C@H]1C=CC2=O (some centres not stated)	0	0	-	0	0	0	-	-
CCOC(=O)C1(CCc2ccccc2)CCN(Cc2cccc3c2OCO3)CC1	0	35.5	0	0	0	0	0	0
CC(C)CCN1CCN(Cc2c(F)cccc2Cl)CC1CCO (configuration not stated)	0	0	0	0	0	0	-	-
O=c1cccc2n1CC1CC2CN(c2ncnc3c2cnn3-c2ccc(Cl)cc2)C1 (configuration not stated)	0	0	0	0	0	0	-	-
CCOC(=O)C1(c2ccccc2)CCN(CCC(=O)Nc2cccc(Br)c2)CC1	0	49.1	-	0	0	0	57.5	0
CCN(CC)S(=O)(=O)N1CCC(C(=O)N2CCC3(CC2)OCCO3)CC1	0	0	0	0	0	0	-	-
CN1CCCC(C(=O)c2ccc(Cl)cc2)C1 (configuration not stated)	0	20.6	0	0	0	0	0	0
CCOC(=O)C1(c2ccccc2)CCN(CCC(C#N)(c2ccccc2)c2ccccc2)CC1	0	288.1	-	0	0	0	0	0
CC(=O)OC1CC(OC2C(O)CC(OC3C(O)CC(OC4CCC5(C)C(CCC6C5CC(O)C5(C)C(C7=CC(=O)OC7)CCC65O)C4)OC3C)OC2C)OC(C)C1OC1OC(CO)C(O)C(O)C1O (configuration not stated)	-	69.0	-	26.5	0	0	0	0
CC(C)=CCN1CC[C@@]2(C)c3cc(O)ccc3CC1C2C (some centres not stated)	0	0	-	0	0	0	-	-
CCOC(=O)C1(CCc2ccccc2)CCN(Cc2csc(C(C)=O)c2)CC1	0	63.3	0	0	0	0	0	18.0
CCCN1CCc2cccc3c2[C@H]1Cc1ccc(O)c(O)c1-3	0	18.6	-	0	0	0	20.1	0
O=C(c1cn(Cc2ccccc2F)c2ncccc12)C(F)(F)F	0	0	0	0	0	0	-	-
COC1C(O)C(C)OC(OC2CCC3(C)C(CCC4C3C(O)CC3(C)C(C5=CC(=O)OC5)CCC43O)C2)C1O (configuration not stated)	-	85.3	-	31.2	0	0	28.4	0
CC(=O)O[C@]1(C)C(=O)OC/C2=C/CN(C)CCC(OC(=O)[C@@](O)(C(C)O)C[C@H]1C)C2=O (some centres not stated)	0	0	0	0	0	0	-	-
CC(C)=CCN1CC[C@@]2(C)c3cc(O)ccc3C[C@@H]1C2C (some centres not stated)	0	37.4	-	0	0	0	0	0
C[C@H]1CC[C@@H]2[C@@H](C)[C@H]3[C@H](C[C@H]4[C@@H]5CC=C6C[C@@H](O[C@@H]7O[C@H](CO)[C@H](O)[C@H](O[C@@H]8O[C@H](CO)[C@@H](O)[C@H](O)[C@H]8O)[C@H]7O[C@@H]7O[C@@H](C)[C@H](O)[C@@H](O)[C@H]7O)CC[C@]6(C)[C@H]5CC[C@]34C)N2C1	0	0	0	0	0	0	-	-
COc1ccc2c(c1O)-c1c(OC)c(OC)cc3c1[C@H](C2)N(C)CC3	0	0	-	0	0	0	-	-
Cc1nc2c(=O)n(C)c(=O)nc-2n(C)n1	0	20.2	0	0	0	0	21.9	0
CC(=O)OC1C2CCC1C(N1CCCCC1)CC2 (configuration not stated)	0	0	0	0	0	0	-	-
O=S(=O)(c1ccccc1)N1CCN2CCCC2C1 (configuration not stated)	0	0	0	0	0	0	-	-
COc1ccc2c(c1)NP(=S)(c1ccccc1)N2C (configuration not stated)	-	19.5	-	0	0	0	0	0
CCC(CC)NC1CCCCC1OC (configuration not stated)	0	0	0	0	0	0	-	-
Cc1cc([N+](=O)[O-])c(Cl)cc1NC(=O)C(C)C	0	0	0	0	0	0	-	-
C=CCN1CC[C@@]2(C)c3cc(O)ccc3CC1[C@@H]2C	0	0	0	0	0	0	-	-
SMILES	beta cell repl	MOR-DOR ag	p-CIP stab down	HTR5A ag	MOR-DOR inv ag	HTR5A inv ag	MOR-DOR ag conf	HTR5A ag counter
CCN(C(=O)COC(=O)c1cn(C)c2ccccc12)c1ccc(F)cc1	0	0	-	0	0	0	-	-
COc1ccc(P2(=O)Nc3ccccc3N2)cc1	0	0	0	0	0	0	-	-
CC12CCC(O)CC1CCC1C2CCC2(C)C(C3=CC(=O)OC3)CCC12O (configuration not stated)	-	92.6	-	32.5	0	0	0	0
CC1[C@H]2Cc3ccc(O)cc3[C@]1(C)CCN2C (some centres not stated)	-	44.5	-	0	0	0	41.6	0
C[C@]12CC[C@H](O)C[C@H]1CC[C@@H]1[C@@H]2C[C@@H](O)[C@]2(C)[C@@H](C3=CC(=O)OC3)CC[C@]12O	0	69.5	-	34.0	0	0	40.4	29.9
Clc1ccc(CSC(Cn2ccnc2)c2ccc(Cl)cc2Cl)cc1 (configuration not stated)	0	+	0	0	0	0	0	0
CC(=O)O[C@]1(c2ccccc2)CCN(C)[C@H]2CCCC[C@@H]21	0	0	0	0	0	0	-	-
C=CCN1C[C@@H](C)N(C(c2ccc(C(=O)N(CC)CC)cc2)c2cccc(OC)c2)C[C@@H]1C (some centres not stated)	0	-	-	0	-	0	-	0
CCC1CN(C)CCC1(OC(C)=O)c1ccccc1 (configuration not stated)	0	24.7	0	0	0	0	22.9	0
COc1cccc(CNC(=O)CCC(=O)N2C[C@H]3C[C@H](C2)c2cccc(=O)n2C3)c1OC	0	0	0	0	0	0	-	-
C[C@]12CCC3C(CC[C@H]4C[C@@H](O)CC[C@]34C)C1C[C@@H](Br)[C@H]2O (some centres not stated)	0	-	-	-	-	-	-	-
CC12CC[C@H]3[C@@H](CCC4(O)C[C@H](O)CCC34/C=N/NC(=O)c3ccccc3[N+](=O)[O-])C1(O)CCC2C1=CC(=O)OC1 (some centres not stated)	0	21.4	0	10.6	0	0	0	0
C[C@]12N[C@H](Cc3ccccc31)c1ccccc12	0	0	-	0	0	0	-	-
CCn1c(=O)cc(SCC(=O)N2CCC3(CC2)OCCO3)c2ccccc21	0	0	0	0	0	0	-	-

Screening data from PubChem.
